Results on five compounds are retold here after PubChem BioAssay.

SMILES strings stand for the structures. Results filed as inconclusive are left out. Activity calls are given as the source filed them.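 How the source made its calls, unless noted: active means binding below the plate cutoff, the plate median minus 3 SD, with a reading above zero; inconclusive means below the plate cutoff but reading exactly zero; inactive means the rest.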

Assay [1] can be described thus: yeast TOR pathway RPL19A-GFP modulators, primary screen, cell-based, S. cerevisiae, multiplex flow cytometry (AID 1862; in the data active means percent of DMSO control GFP below about 86%;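 further: lower values mimic rapamycin by blocking the RPL19A rise seen in DMSO cells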). As to conditions: S. cerevisiae RPL19A-GFP strain, flow cytometry fluorescence, 3 h; at 10 µM; stronger effect = lower value.
Assay [2] is described as follows: modulators of MEP2-GFP levels in yeast, primary screen, S. cerevisiae, multiplex flow cytometry (AID 1867;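 active means GFP response, as percent of the DMSO control, above the screen-wide mean plus 3 SD, about 139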;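 further: median GFP channel fluorescence of barcode-gated MEP2-GFP cells measured by flow cytometry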). To be noted: S. cerevisiae MEP2-GFP strain, 3 h, at 10 µM, stronger effect = higher value, 100% means same as DMSO wells. On the technique in general: Flow cytometry measures light scatter and fluorescence of single cells or particles in a stream.
The nature of assay [3]: modulators of CIT2-GFP expression in yeast, primary screen, S. cerevisiae, GFP fusion, multiplex flow cytometry (AID 1870;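 active means percent response above a set limit, the screen-wide mean plus 3 SD, cut at about 130% in these data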;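 further: barcoded CIT2-GFP strain pooled with four other GFP strains with rapamycin as positive control; median GFP fluorescence per well over plate mean of DMSO wells so 100% = DMSO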). To be noted: 3 h, at 10 µM, stronger effect = higher value.
A short description of assay [4]: modulators of LAP4-GFP expression in yeast, primary screen, S. cerevisiae, multiplex flow cytometry (AID 1873;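 active means GFP signal, as percent of the solvent control, above the screen mean plus 3 SD, about 149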). To be noted: 3 h, at 10 µM, stronger effect = higher value.
A short description of assay [5]: modulators of AGP1-GFP expression in yeast TOR pathway, primary screen, cell-based, multiplex flow cytometry, S. cerevisiae (AID 1887;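 active means GFP signal above the screen-wide mean plus 3 SD, that is over about 124.5% of the solvent control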;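 further: AGP1-GFP fusion strain of S. cerevisiae within a five-strain barcoded multiplex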). To be noted: 3 h, at 10 µM, stronger effect = higher value.
Assay [6] in a line: inhibitors of CD8+ T cell-vesicle binding, pilot screen, LFA-1/ICAM-1 modulator project, MLPCN validation set, flow cytometry (AID 2523;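 active means response below a set limit, under 55% cells CD8-positive and vesicle-bound, and CD8 cells' 90th-percentile brightness under 279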;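 on vesicle binding response: mean PE anti-B7-1 fluorescence of CD8+ cells relative to row control; 100% = QL9-loaded vesicles with DMSO vehicle in the same plate row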). As to conditions: 2C mouse CD8+ T cells, at 7 µM, stronger effect = lower value; double positive events: measured here: CD8+/vesicle+ event percentage.
In assay [7] the target is Integrin beta-1 (Homo sapiens) + Integrin alpha-4 (Homo sapiens) (UniProt P13612+P05556). Description: inhibition of HUTS-21 binding to VLA-4, pilot screen, VLA-4 allosteric modulator project, U937 cells, HUTS-21 mAb, flow cytometry, validation set (AID 2674;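 active means inhibition above 50%, about 3 SD of the validation set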;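 further: antibody binding induced by the VLA-4 ligand LDV present at three times its Kd; 0% = LDV ligand with antibody and no compound and 100% = antibody without LDV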). To be noted: HUTS-21 LIBS mAb binding, at 6.7 µM, stronger effect = higher value, binding induced by LDV ligand.
A short description of assay [8]: superoxide lowering in aged yeast cells, pilot screen, validation compound set (AID 2706;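 active means superoxide response below 65% of plate, a cut near 3 SD across the whole screen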;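 further: yeast exposed to compound for one week at 30 degrees C before staining; 100% = mean of all compound wells on the same plate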). As to conditions: S. cerevisiae aging, superoxide DHE fluorescence; at 10 µM, stronger effect = lower value.
The target in assay [9] is Beta-adrenergic receptor kinase 1 (Homo sapiens) (UniProt P25098). Kind of assay: GRK2 binders displacing RNA aptamer, biochemical, validation, human GRK2, bead flow cytometry (AID 488806;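 active means aptamer binding inhibition above 30%, about 3 SD of noise from non-fluorescent compounds; inactive means inhibition at or below 30%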). To be noted: bead-bound GRK2, FAM-aptamer displacement, at 10 µM, stronger effect = higher value.
The target in assay [10] is AP-2 complex subunit beta (Homo sapiens) (UniProt P63010). Kind of assay: inhibitors of arrestin peptide binding to AP2, pilot screen, biochemical, validation set, GST-AP2 beads, flow cytometry (AID 504541;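 active means inhibition above 54%, about 3 SD of non-fluorescent compounds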;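 further: AP2 carries R879A mutation and is captured from E. coli lysate; bead-bound FITC arrestin peptide fluorescence measuring arrestin peptide binding to AP2; 0% = DMSO wells and 100% = excess unlabeled arrestin peptide control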). As to conditions: FITC arrestin peptide, at 10 µM, stronger effect = higher value, AP2 beta2 appendage fragment, R879A mutant.
Assay [11] can be described thus: yeast V-ATPase proton transport modulators, S. cerevisiae, pHLuorin, HTS validation (AID 504600; in the data active means response above about 15%;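 further: plate controls were DMSO for no effect and reference compound for full effect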). To be noted: S. cerevisiae pHLuorin cytosolic pH, at 10 µM, stronger effect = higher value.
The test system of assay [12] is anti-desmoglein-3 scFv antibody binding to human DSG3. Kind of assay: inhibitors of anti-DSG3 scFv binding to DSG3, pilot screen, biochemical, validation compound set, bead-based, flow cytometry (AID 588368).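 Further: signal is the median channel fluorescence of bead-bound GFP antibody.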 As to conditions: Protein G beads, DSG3-Fc, scFv-GFP binding, at 10 µM, stronger effect = lower value.
Assay [13] can be described thus: inhibitors of fungal efflux pumps CDR1, CDR2, MDR1, pilot screen, validation compound set, multiplex, phenotypic (AID 588506;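 active means efflux inhibition above 0.42, the validation set average plus 4 SD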;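 further: Nile Red retained in cells so higher fluorescence means more efflux inhibition; 0 = negative control wells and 1 = enniatin B 25 µM full block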). To be noted: S. cerevisiae pump-expressing triplex, Nile Red efflux flow cytometry; at 10 µM; stronger effect = higher value; the pumps come from Candida albicans.
Assay [14] concerns the target ATP-binding cassette sub-family B member 6 (Homo sapiens) (UniProt Q9NP58). Kind of assay: ABCB6 transporter inhibitors, pilot screen, K562-ABCB6 cells, flow cytometry, validation set (AID 588550;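 active means inhibition above the screen-wide mean plus 3 SD, about 51%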;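 further: 0% = DMSO wells and 100% = benzethonium chloride 70 µM positive control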). As to conditions: K562-ABCB6 porphyrin accumulation, 1 h, at 10 µM, stronger effect = higher value.
A short description of assay [15]: promoters of myeloid differentiation in arrested cells, primary screen, cell-based, GFP/MAC1 double positive, flow cytometry, validation set (AID 588685;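 active means differentiation response of at least 50%, scaled between solvent and reference control, from cells with both markers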;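 further: compound exposure lasts four days before antibody staining and flow analysis; 0% = DMSO wells and 100% = 5 µM fulvestrant positive control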). As to conditions: ER-HoxA9 marrow cells, stronger effect = higher value, normalized: vehicle 0, fulvestrant 100.

Chain of AP-2 complex subunit beta (Homo sapiens) (P63010 whole entry, looked up, the tested form may be a part, one chain of several): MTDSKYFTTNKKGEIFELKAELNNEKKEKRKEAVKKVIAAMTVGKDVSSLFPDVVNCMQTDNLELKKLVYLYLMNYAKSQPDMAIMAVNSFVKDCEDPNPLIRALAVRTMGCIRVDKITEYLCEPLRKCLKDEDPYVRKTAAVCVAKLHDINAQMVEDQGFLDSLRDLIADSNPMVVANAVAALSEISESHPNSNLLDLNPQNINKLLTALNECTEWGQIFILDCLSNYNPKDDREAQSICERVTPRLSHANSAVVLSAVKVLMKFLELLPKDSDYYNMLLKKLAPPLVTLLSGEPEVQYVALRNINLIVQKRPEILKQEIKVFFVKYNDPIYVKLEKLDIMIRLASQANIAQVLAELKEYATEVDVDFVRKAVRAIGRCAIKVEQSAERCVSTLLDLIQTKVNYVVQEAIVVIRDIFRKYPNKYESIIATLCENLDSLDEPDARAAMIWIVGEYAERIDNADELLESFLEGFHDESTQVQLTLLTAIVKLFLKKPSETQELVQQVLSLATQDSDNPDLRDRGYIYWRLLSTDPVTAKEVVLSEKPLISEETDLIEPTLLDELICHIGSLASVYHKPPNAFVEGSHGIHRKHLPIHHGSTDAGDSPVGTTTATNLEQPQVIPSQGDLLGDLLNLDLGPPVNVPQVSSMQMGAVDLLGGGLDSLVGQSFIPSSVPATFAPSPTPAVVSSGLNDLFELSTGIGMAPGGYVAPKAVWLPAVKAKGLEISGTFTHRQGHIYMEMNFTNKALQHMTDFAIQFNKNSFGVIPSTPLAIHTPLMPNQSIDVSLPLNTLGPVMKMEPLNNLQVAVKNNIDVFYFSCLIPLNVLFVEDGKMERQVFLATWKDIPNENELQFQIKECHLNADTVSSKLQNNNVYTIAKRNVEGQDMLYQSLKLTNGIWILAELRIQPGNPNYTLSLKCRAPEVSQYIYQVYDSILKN
Chain of ATP-binding cassette sub-family B member 6 (Homo sapiens) (Q9NP58 whole entry, looked up): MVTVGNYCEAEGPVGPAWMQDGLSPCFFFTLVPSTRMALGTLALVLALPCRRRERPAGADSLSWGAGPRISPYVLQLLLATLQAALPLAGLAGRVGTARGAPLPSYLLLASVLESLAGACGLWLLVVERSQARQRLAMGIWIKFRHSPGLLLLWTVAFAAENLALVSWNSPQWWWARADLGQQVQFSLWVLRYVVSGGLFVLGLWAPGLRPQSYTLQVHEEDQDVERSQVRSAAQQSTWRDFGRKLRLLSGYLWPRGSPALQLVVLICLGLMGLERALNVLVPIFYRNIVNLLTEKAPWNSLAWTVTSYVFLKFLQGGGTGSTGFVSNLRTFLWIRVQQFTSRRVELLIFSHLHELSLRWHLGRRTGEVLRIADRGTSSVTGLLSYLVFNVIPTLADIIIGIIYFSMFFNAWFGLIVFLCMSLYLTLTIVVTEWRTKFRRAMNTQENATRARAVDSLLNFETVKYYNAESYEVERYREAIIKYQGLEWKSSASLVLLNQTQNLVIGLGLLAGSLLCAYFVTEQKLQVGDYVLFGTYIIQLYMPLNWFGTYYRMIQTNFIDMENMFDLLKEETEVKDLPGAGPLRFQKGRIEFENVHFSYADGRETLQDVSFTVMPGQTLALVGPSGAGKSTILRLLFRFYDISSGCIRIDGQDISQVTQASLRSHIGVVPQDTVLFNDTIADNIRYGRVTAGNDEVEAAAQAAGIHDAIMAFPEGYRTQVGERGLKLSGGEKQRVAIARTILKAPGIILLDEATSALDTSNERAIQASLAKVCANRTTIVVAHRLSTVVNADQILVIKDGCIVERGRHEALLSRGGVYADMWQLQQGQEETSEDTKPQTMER
Chain of Integrin beta-1 (Homo sapiens) + Integrin alpha-4 (Homo sapiens) (P05556 whole entry, looked up): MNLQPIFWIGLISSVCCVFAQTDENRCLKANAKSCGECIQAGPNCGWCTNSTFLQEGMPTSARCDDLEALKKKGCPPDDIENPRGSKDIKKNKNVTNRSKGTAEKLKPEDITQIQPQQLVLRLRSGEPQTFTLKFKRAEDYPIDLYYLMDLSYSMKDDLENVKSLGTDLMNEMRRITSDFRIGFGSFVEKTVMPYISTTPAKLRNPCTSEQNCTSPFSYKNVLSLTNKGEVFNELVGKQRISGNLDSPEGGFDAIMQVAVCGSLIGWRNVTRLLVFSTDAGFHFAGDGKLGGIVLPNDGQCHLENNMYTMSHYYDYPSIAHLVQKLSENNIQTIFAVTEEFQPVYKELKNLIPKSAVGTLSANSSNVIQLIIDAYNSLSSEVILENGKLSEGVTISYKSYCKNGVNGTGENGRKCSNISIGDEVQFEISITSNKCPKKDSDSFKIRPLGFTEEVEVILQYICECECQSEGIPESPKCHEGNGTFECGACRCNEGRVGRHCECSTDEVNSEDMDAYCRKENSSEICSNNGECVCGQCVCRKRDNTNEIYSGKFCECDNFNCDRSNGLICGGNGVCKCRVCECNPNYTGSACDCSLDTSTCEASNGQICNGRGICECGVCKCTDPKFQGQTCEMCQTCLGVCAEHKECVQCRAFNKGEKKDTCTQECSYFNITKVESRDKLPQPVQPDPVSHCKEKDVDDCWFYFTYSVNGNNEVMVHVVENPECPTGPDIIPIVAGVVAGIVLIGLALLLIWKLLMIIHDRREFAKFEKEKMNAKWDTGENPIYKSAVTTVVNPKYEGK
Chain of Integrin beta-1 (Homo sapiens) + Integrin alpha-4 (Homo sapiens) (P13612 whole entry, looked up): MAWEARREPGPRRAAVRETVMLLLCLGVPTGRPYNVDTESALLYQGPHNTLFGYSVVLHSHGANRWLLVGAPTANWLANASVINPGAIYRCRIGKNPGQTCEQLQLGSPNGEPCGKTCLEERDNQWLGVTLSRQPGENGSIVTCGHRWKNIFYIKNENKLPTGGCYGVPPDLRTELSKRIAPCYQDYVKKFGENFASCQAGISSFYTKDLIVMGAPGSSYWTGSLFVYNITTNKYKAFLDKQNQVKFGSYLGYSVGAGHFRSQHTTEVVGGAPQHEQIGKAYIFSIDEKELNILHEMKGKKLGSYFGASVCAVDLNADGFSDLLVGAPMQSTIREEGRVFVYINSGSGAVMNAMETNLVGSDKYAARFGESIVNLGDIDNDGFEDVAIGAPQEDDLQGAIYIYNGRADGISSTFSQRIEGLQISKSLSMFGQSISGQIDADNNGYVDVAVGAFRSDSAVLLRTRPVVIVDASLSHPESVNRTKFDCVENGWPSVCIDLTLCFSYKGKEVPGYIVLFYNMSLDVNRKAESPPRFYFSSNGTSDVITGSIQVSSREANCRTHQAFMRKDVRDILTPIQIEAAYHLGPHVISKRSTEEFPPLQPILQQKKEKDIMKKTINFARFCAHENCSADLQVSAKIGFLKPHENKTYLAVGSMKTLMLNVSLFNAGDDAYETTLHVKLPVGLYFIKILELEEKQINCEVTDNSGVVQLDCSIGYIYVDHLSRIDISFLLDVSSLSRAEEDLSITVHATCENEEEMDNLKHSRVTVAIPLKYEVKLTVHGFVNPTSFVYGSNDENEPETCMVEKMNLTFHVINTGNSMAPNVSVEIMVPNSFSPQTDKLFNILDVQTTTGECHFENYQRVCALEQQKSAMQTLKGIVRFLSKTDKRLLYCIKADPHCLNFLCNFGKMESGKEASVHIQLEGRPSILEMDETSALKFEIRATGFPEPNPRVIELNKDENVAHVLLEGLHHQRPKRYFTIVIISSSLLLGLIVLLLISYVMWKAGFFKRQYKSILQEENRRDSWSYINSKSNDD
Chain of Beta-adrenergic receptor kinase 1 (Homo sapiens) (P25098 whole entry, looked up): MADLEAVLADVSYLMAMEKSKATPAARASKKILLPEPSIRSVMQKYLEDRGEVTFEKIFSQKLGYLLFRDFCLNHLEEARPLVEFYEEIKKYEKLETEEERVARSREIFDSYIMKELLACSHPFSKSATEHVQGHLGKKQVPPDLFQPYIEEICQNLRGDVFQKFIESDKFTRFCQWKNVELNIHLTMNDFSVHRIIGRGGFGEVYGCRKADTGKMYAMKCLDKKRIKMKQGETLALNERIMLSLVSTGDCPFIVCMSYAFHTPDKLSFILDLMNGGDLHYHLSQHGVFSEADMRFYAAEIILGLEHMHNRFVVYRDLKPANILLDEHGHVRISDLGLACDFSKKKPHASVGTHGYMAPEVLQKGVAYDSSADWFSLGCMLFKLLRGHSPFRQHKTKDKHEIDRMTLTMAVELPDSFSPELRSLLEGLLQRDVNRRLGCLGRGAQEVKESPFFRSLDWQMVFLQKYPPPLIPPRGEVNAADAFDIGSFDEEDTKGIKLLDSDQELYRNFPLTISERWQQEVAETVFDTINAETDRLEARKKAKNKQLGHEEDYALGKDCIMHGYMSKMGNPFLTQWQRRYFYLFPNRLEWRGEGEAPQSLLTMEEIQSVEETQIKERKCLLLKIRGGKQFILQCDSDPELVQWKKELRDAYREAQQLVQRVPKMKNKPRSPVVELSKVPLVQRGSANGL

With `O=C(CCCN1CC=C(n2c(=O)[nH]c3ccccc32)CC1)c1ccc(F)cc1`, the percent of DMSO control GFP in [1] is 98.1% (inactive). Moreover, the GFP response vs DMSO is 95.9% (inactive) in assay [2] and 93.3% (inactive) in assay [4]. In [3], the percent response of DMSO control was 106% (inactive). Also, the GFP response, % of DMSO in assay [5] is 97.2% (inactive). In addition, the double positive events in [6] turned out to be 63%. Also, in [6], the vesicle binding response is 237% (inactive). For the same compound, the inhibition was 5.36% (inactive) in assay [7], -14.3% (inactive) in assay [10] and 6% (inactive) in assay [14]. Besides, the superoxide response (% of plate) in assay [8] was 97.2% (inactive). Moreover, the aptamer binding inhibition in assay [9] was -3% (inactive). For the same compound, the response in assay [11] was -6.07% (inactive). In addition, the binding (% of control) in [12] is 104% (inactive). The efflux inhibition (fraction of control) in assay [13] was -0.05 (inactive). Further, the differentiation response in assay [15] is -19.6% (inactive).
In the case of `CCN(CC)C1=C(Cl)C(=O)C(Cl)C12OCCO2` (stereo not given), the percent of DMSO control GFP in [1] is 100% (inactive). Also, the GFP response vs DMSO in assay [2] was 104% (inactive); in assay [4], 100% (inactive). In assay [3], the percent response of DMSO control is 88.1% (inactive). In addition, in assay [5], the GFP response, % of DMSO is 89.2% (inactive). In assay [6], this compound had a double positive events of 61.5%. Also, the vesicle binding response in [6] is 160% (inactive). Moreover, the values for the inhibition in [7], in assay [10] and in assay [14] were 6.29% (inactive), 49.7% (inactive) and 10% (inactive), respectively. Further, the superoxide response (% of plate) in assay [8] is 94.6% (inactive). The aptamer binding inhibition in [9] is -5% (inactive). Besides, the response in assay [11] is 1.58% (inactive). In assay [12], the binding (% of control) was 95.6% (inactive). Besides, the efflux inhibition (fraction of control) in assay [13] was 0.9 (active). In [15], the differentiation response is 6.26% (inactive).
`Cn1c(=O)oc2cc(S(=O)(=O)N3CCc4ccccc4C3)ccc21`: in assay [1], the percent of DMSO control GFP was 101% (inactive). In addition, the GFP response vs DMSO in assay [2] is 98.9% (inactive); in assay [4], 89.3% (inactive). Further, in assay [3], the percent response of DMSO control was 102% (inactive). Also, in assay [5], the GFP response, % of DMSO is 97.8% (inactive). The double positive events in assay [6] came to 58.4%. In addition, the vesicle binding response in [6] was 165% (inactive). The inhibition in assay [7] was 15.6% (inactive); in assay [10], 7.43% (inactive); in assay [14], 10% (inactive). Moreover, in assay [8], the superoxide response (% of plate) is 95.2% (inactive). For the same compound, the aptamer binding inhibition in assay [9] was 2% (inactive). The response in [11] was 2.89% (inactive). In addition, the binding (% of control) in assay [12] was 98.3% (inactive). For the same compound, in assay [13], the efflux inhibition (fraction of control) was -0.05 (inactive). In [15], the differentiation response is 9.49% (inactive).
Take `COc1ccc(C=NCC2COc3ccccc3O2)cc1OC` (stereo not given): the percent of DMSO control GFP in [1] is 103% (inactive). Further, the GFP response vs DMSO in assay [2] was 101% (inactive); in [4] it was 90.3% (inactive). The percent response of DMSO control in assay [3] is 98.8% (inactive). Also, the GFP response, % of DMSO in [5] was 95.5% (inactive). This compound showed a double positive events in assay [6] of 62.8%. The vesicle binding response in [6] was 187% (inactive). In addition, the inhibition in [7] is 0.69% (inactive); in [10] it was 17.1% (inactive); in assay [14], 10% (inactive). In [8], the superoxide response (% of plate) was 104% (inactive). Moreover, the aptamer binding inhibition in [9] is -1% (inactive). Also, in assay [11], the response was -2.12% (inactive). Further, the binding (% of control) in [12] is 107% (inactive). For the same compound, the efflux inhibition (fraction of control) in [13] is 0.63 (active). For the same compound, in assay [15], the differentiation response is -5.05% (inactive).
Take `CO[C@@H]1O[C@@H]2COC(c3ccccc3)O[C@@H]2[C@@H](OC)[C@@H]1O` (stereo not given in full): the percent of DMSO control GFP in [1] is 103% (inactive). Also, the GFP response vs DMSO in [2] is 104% (inactive); in [4], 96.4% (inactive). In addition, the percent response of DMSO control in [3] was 106% (inactive). Besides, the GFP response, % of DMSO in assay [5] is 99.6% (inactive). Also, the double positive events in assay [6] stood at 56%. Besides, in assay [6], the vesicle binding response is 166% (inactive). In addition, the inhibition in [7] is 5.36% (inactive); in assay [10], 15.1% (inactive); in assay [14] it was 4% (inactive). In assay [8], the superoxide response (% of plate) was 117% (inactive). For the same compound, the aptamer binding inhibition in assay [9] is 5% (inactive). In addition, the response in assay [11] is 4.1% (inactive). The binding (% of control) in assay [12] is 102% (inactive). The efflux inhibition (fraction of control) in assay [13] is 0.1 (inactive). The differentiation response in assay [15] is -9.89% (inactive).

By inhibition is commonly meant the relative decrease from the control value, in per cent.
